Bioassay records deposited in PubChem BioAssay by National Center for Advancing Translational Sciences (NCATS).
Giardia FBPA inh: Giardia lamblia aldolase inhibition | A8B2U2 | purified Giardia FBPA | Potency, µM (highest dose often 59.6 µM), usual class: inhibitors | hit rate 0.71% among 290,000; also: nearly all actives have a fitted effect of over 55% in size
Target sequence (A8B2U2 whole entry, looked up): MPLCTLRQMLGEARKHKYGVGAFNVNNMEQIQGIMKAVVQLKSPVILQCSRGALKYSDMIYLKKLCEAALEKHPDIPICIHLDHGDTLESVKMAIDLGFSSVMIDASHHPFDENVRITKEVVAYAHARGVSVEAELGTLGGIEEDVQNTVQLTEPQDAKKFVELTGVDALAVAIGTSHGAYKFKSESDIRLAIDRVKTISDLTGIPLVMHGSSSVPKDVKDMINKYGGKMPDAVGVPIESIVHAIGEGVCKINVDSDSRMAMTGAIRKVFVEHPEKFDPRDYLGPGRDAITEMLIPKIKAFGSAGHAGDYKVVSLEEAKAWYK
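40 nM FBPA preincubated 10 min at RT with compound (up to 57.5 uM final), then substrate plus GAPDH/TPI/NAD/arsenate coupling and diaphorase/resazurin added. Fluorescence read after 20 min at RT, 525/598 nm.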
HCMV inh: inhibitors of human cytomegalovirus; hit rate 4.5% among 410,000; activity change, negative = inhibition, % at 57.5 µM; HFF cells, HCMV-luciferase reporter, 72 h; hits give low values; in the data active = activity change below about -60%; inconclusive = no clear call, values can overlap the other calls; inactive = above about -39%
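Two-dose cell screen: HFF monolayers treated with compounds and infected with luciferase-expressing HCMV at 1 PFU/cell, 72 h at 37C, then lysed for luciferase measurement.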
Sm TGR block: S. mansoni TGR enzyme inhibition; AID 485364; Q962Y6; Potency, µM (doses to about 114 µM), most hits filed as inhibitors; hit rate 3% among 360,000; purified TGR, DTNB reduction, TNB absorbance 405 nm; also: nearly all actives have a fitted effect of over 60% in size
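TGR 20 nM + NADPH 100 uM (dispensed conc.), cpd preinc 15 min RT; start with NADPH (500 uM addition) then DTNB (15 mM addition). Kinetic TNB absorbance, 405 nm filter. Four-parameter Hill fit across titration.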
RE007 growth inh: less growth of the S. pombe RE007 Vpr strain. S. pombe RE007 Vpr strain, BacTiter-Glo ATP luminescence, 24 h. Potency, µM (top dose mostly 92.2 µM), most hits filed as inhibitors. hit rate 0.21% among 360,000. AID 651644; active = well fitted falling curve with a large enough effect; inconclusive = small, poorly fitted or top-dose-only effect; inactive = no such curve, though single readings can be large or run the other way; also: nearly all actives have a fitted effect of over 50% in size
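Fission yeast RE007 carrying one integrated HIV-1 vpr copy, seeded at OD 0.01 in PMG+AL medium with 23 nL pinned compound. Grown 24 h at 30 degrees; viability read by BacTiter-Glo luminescence after 5 min.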
Tb PYK inh: inhibitors of Trypanosoma brucei pyruvate kinase; Q57TT1; Potency, µM (series often up to 76.8 µM), most hits filed as inhibitors; hit rate 0.12% among 410,000; TbPYK enzyme, Kinase-Glo Plus ATP luminescence, 45 min; also: nearly all actives have a fitted effect of over 50% in size
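ADP (130 uM final) triggers the TbPYK reaction after compound addition; incubation is 45 min at room temperature. Kinase-Glo Plus is then added and luminescence imaged. Normalized data are fitted to concentration-effect curves.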
FMDV inh: foot and mouth disease virus antiviral activity | FMDV antiviral cell-based qHTS | Potency, µM (series often up to 57.9 µM), hits mostly inhibitors | hit rate 1.2% among 410,000 | AID 1159524; calls by dose curve; tested in HEK293T cells; also: read-out not given here; nearly all actives have a fitted effect of over 45% in size
Numbers stand for hits; n = inactive; u = inconclusive; x = no result shown; ! = not confirmed by another sample; [ ] = dose if it differs, or a comment. An excerpt weighted towards active compounds, which were near 7.7% of everything screened. Unless noted, calls follow the shape of the dose curve; as a rule, active = well fitted curve in the direction sought with a large enough effect; inconclusive = small, poorly fitted or top-dose-only effect, or another doubt; inactive = no such curve, though single readings can be large; an effect the other way counts as inactive or inconclusive.

SMILES	Giardia FBPA inh	HCMV inh	Sm TGR block	RE007 growth inh	Tb PYK inh	FMDV inh
CN(C)CCNC(=O)c1cccc(-c2cnc3c(NC=O)cc(-c4ccc(F)cc4)cn23)c1	x	u	x	n[18.4 µM]	n	n
CCOC(=O)c1ccc(N2CCN(c3cc(C)ccc3C)CC2)c(NC(=O)Nc2ccc(Cl)cc2)c1	x	n	n	x	n	n
O=C(Cn1ncc(N2CCCC2)c(Cl)c1=O)c1ccc(Cl)cc1	n	n	n	n	n	n
O=C(NCC(c1ccc(F)cc1)N1CCOCC1)c1ccc([N+](=O)[O-])o1 (stereo unspecified)	x	-87	x	n	n	n
S=C1SCN(Cc2cccnc2)CN1Cc1cccnc1	u	-95	n	u	n	u
N#Cc1c(N)sc(=S)c2c1CCCCC2	10µM	u	7.94µM	n	u	n
CCOC(=O)c1cc(S(=O)(=O)Nc2ccccc2)[nH]n1	x	n	n	x	n	n
COc1ccc(-c2cc(OC(=O)c3cccc(Cl)c3)c3c(C)oc(C)c3c(=O)c2)cc1	x	n	22.4µM	x	n	n
CCOC(=O)C1=CCN(S(=O)(=O)c2ccc(Br)cc2)C1c1cccc(Br)c1 (stereo unspecified)	x	n	x	x	x	x
COc1ccc(-c2ccc3[nH]c4c(c3c2)CCN2C(=O)[C@@H]([C@H](C)O)[C@@H](N(C)C(=O)Nc3ccccc3)C[C@@H]42)cc1	x	n	x	n	n	n
O=C1C2C3C=CC(C3)C2C(=O)N1c1ccc2c(c1)OCO2 (stereo unspecified)	n	n	n	n	n	x
CN(C)c1nc(OCCNC(=O)COc2ccc(Cl)cc2Cl)nc(N(C)C)n1	n	n	n	n	n	u
CCc1ccc(/C=C2\SC(=S)N(CCCC(=O)NC3=NCCS3)C2=O)cc1	x	-74	x	n	n	14µM
O=C(O)c1[nH]c2ccccc2c1C(c1cc(Br)ccc1O)c1c(C(=O)O)[nH]c2ccccc12	n	n	n	n	n	n
Cn1nnc(NC(=O)c2ccco2)n1	n	n	n	n	n	n
Cc1nc(NS(=O)(=O)c2ccc(N)cc2)nc(C)c1Br	x	x	x	x	n	x
Cc1cccc(C)c1-n1nnnc1C(C1CC1)N1CCC(n2c(=O)[nH]c3ccccc32)CC1 (stereo unspecified)	x	n	x	n	n	u
C=C(CCC(=O)c1ccccc1)C(=O)c1ccccc1	n	-81	45µM	32µM	n	u
CCN(CC)P(=O)(Nc1ccccc1Br)c1ccc(N(C)C)cc1NC(=O)c1ccco1 (stereo unspecified)	n	-60.5	n	n	n	u
CN(C)C(=O)O/N=C(\N)COc1ccc(C(C)(C)C)cc1	n	-100.4	n	n	n	n
C[C@H](NC(=O)C[C@@H]1C[C@@H]2c3cc(NC(=O)C4CCC4)ccc3O[C@@H]2[C@@H](CO)O1)c1ccccc1	x	n	x	x	x	x
Cc1nc(N)c(CC(Br)CBr)c(Cl)n1 (stereo unspecified)	n	-68	n	n	n	n
OC(CSc1ccccc1)CN1CCN(c2ccccc2)CC1 (stereo unspecified)	x	-102.2	x	n	n	n
COCCCN=C(c1ccco1)n1c(=S)nc(-c2ccco2)n(CCCOC)c1=S	u	n	20µM	n	n	x
CCOCCc1nn2c(=O)cc(COC(=O)c3ccco3)nc2s1	x	n	n	x	n	n
SMILES	Giardia FBPA inh	HCMV inh	Sm TGR block	RE007 growth inh	Tb PYK inh	FMDV inh
Cc1csc(NC(=O)CS(=O)(=O)Cc2ccccc2)n1	n	-71	x	n	n	n
CCOc1ccc(N2C(=O)CC(N3CCC(NC(=O)Nc4ccccc4)CC3)C2=O)cc1 (stereo unspecified)	n	n	n	22µM	n	n
CCOC(=O)[C@]12Cc3ccccc3[C@H]1N(Cc1ccccc1)C(=O)c1cc(F)c(F)cc12	x	u	x	n	n	25µM
COc1ccc(N2CCN(CC(=O)Nc3ncc(C)s3)CC2)cc1	n	n	n	n	n	n
CC(C)c1nc(Cl)c(C#N)c2c1CSC(C)(C)C2	n	n	n	n	n	n
CN1C(=O)CC(N2CCN(C(=O)CN3CCCC3)CC2)C1=O (stereo unspecified)	n	n	n	n	n	n
CCN(CC)S(=O)(=O)c1ccc(NC(=O)c2ccc(Sc3nncn3C)c([N+](=O)[O-])c2)cc1	n	-81	n	n	n	n
COc1ccc(NC(=O)N(CCC(C)C)C(C)c2cccs2)c(OC)c1 (stereo unspecified)	x	n	n	x	n	n
Cc1ccc(-c2cn(-c3ccc(SC(F)F)cc3)c3[n+]2CCC3)cc1	n	-97.7	n	n	n	u
COc1ccc(C(c2nnnn2Cc2ccccc2)N2CCC(n3c(=O)[nH]c4ccccc43)CC2)cc1 (stereo unspecified)	x	-65.3	x	n	n	n
COC(=O)c1ccc(NC(=O)CSc2nc3ccc(N4C(=O)C5C6C=CC(C6)C5C4=O)cc3s2)cc1 (stereo unspecified)	n	-64	n	n	n	14µM
Nc1c(Cl)ncnc1N/N=C/c1ccncc1	n	n	45µM	n	n	n
Cc1ccc(CNC(=O)CCC2CCCN(Cc3cccc4c3OCO4)C2)o1 (stereo unspecified)	n	n	u	n	n	n
COc1ccccc1-c1cc(C(F)(F)F)nc(S(=O)(=O)CCCC(=O)Nc2cccnc2Cl)n1	n	-90	u	n	n	14µM
FC(F)(F)Oc1ccccc1C(c1nnnn1Cc1ccccc1)N1CCN(C/C=C/c2ccccc2)CC1 (stereo unspecified)	x	n	x	n	n	n
Cc1ccc2c(c1)c1c3n2CCN(C(=O)CCl)C3CCC1 (stereo unspecified)	n	n	22µM	n	n	u
COC(=O)C1=CO[C@@H](C)[C@H]2CN3CCc4c([nH]c5ccccc45)[C@@H]3C[C@H]12	u	-68	n	n[18.4 µM]	n	u
